Screening results from PubChem.
IkB sig inh = IkB Signaling; ABC-DLBCL IkBa-CBG/CBR dual luciferase ratio, 4 h; response scale: scaled: untreated 0%, proteasome inhibitor 100%; AID 445, 2006; Potency, µM (series often up to 57.1 µM), without a hit: top-dose IkBa stabilization activation; 0.04% of 110,000 active; active = well fitted curve in the direction sought with a large enough effect in the signal ratio, not every such curve was filed as active; inconclusive = small, poorly fitted or top-dose-only effect, or a change in a side signal; the % refers to the signal ratio;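 note: potency is the fitted concentration of half-maximal effect; the direction sought is a rising ratio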
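Luminescence ratio of IκBα-fused green versus native red beetle luciferase in OCI-Ly3 cells, 4 h post-doxycycline with compound; red signal alone, scaled from basal (0%) to zero light (-100%), flagged nonspecific or cytotoxic effects.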
IMPase cell inh = qHTS Assay for Identifying the Cell-Membrane Permeable IMPase Inhibitors. CHO-M1 cells, IP1 accumulation, HTRF TR-FRET ratio. inhibition (IP1 accumulation), % at 46.1 µM. 120,000 tested, under 10 active. AID 901, 2007; active = well fitted curve in the direction sought with a large enough effect in the signal ratio, not every such curve was filed as active; inconclusive = small, poorly fitted or top-dose-only effect, or a change in a side signal; inactive = no such curve, though single readings can be large or run the other way; the % refers to the signal ratio;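 note: cells stimulated with carbachol in lithium chloride buffer; plate controls were DMSO basal wells for no effect and reference inhibitor wells for full effect; higher means more IMPase inhibition seen as more IP1 and lower FRET ratio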
Target sequence (P97697 whole entry, looked up): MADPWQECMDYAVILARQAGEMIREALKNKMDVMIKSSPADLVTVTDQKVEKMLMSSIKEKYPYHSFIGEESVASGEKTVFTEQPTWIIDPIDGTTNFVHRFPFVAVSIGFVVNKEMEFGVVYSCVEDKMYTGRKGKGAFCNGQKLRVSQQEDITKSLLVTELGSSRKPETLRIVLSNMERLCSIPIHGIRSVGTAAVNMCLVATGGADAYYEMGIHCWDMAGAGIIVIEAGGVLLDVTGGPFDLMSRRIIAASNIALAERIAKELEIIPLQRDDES
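Elevated IP1 in lysates lowers TR-FRET signal (665/620 ratio and 620 channel reported). Cells were CHO-M1, given carbachol (50 uM as added) plus 50mM LiCl, pH 7.4, 30 min, 37C; compounds titrated up to 46 uM; AC50 by Hill equation.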
p53ts 32C tox = qHTS Screen for Compounds that Selectively Target Cancer Cells with p53 Mutations: Cytotoxicity of p53ts Cells at the Permissive Temperature; H1299-p53A138V at 32C, ATP luminescence viability, 24 h; Potency, µM (series often up to 46.1 µM), for the others: at the highest dose activity change, negative = cytotoxicity, actives largely listed as cytotoxic; 0.93% of 130,000 active; AID 924, 2007;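 note: potency is the fitted concentration of half-maximal effect; 0% = DMSO and -100% = full killing by reference compound; nearly all actives have a fitted effect of over 55% in size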
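Cells: H1299 p53ts (A138V), 600/well, pre-incubated 16–30 h at 37C. Cpd up to 46 uM, 24 h, 32C. Readout: ATPlite luminescence, 20 min RT. Normalization: DMSO vs tamoxifen 100 uM. AC50 by Hill equation.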
Hsp90 Hop PPI = qHTS Assay for Disrupters of an Hsp90 Co-Chaperone Interaction; Hsp90 C-terminal peptide / TPR2A (Hop) interaction, human; 0.44% of 71,000 active; Potency, µM (doses to about 57 µM), inactives show at the top dose activity change, negative = inhibition; AlphaScreen TPR2A-His6 binding biotin-Hsp90 C-terminal peptide; active = well fitted curve in either direction with a large enough effect; inconclusive = small, poorly fitted or top-dose-only effect, or another doubt; note: potency is the fitted concentration of half-maximal effect; % is set by controls: 0 for no effect and ±100 for the full control effect
Luciferase inh = qHTS Assay for Inhibitors of Firefly Luciferase | Luciferin 4-monooxygenase (Photinus pyralis), P08659 | purified firefly luciferase, luminescence, 8 min | Potency, µM (highest dose often 57.1 µM), for the others: at the top dose activity change, negative = inhibition, most hits filed as inhibitors | 2.2% of 72,000 active | AID 411, 2009; note: potency is the fitted concentration of half-maximal effect; % is set by controls: 0 for no effect and ±100 for the full control effect; nearly all actives have a fitted effect of over 40% in size
Target sequence (P08659 whole entry, looked up): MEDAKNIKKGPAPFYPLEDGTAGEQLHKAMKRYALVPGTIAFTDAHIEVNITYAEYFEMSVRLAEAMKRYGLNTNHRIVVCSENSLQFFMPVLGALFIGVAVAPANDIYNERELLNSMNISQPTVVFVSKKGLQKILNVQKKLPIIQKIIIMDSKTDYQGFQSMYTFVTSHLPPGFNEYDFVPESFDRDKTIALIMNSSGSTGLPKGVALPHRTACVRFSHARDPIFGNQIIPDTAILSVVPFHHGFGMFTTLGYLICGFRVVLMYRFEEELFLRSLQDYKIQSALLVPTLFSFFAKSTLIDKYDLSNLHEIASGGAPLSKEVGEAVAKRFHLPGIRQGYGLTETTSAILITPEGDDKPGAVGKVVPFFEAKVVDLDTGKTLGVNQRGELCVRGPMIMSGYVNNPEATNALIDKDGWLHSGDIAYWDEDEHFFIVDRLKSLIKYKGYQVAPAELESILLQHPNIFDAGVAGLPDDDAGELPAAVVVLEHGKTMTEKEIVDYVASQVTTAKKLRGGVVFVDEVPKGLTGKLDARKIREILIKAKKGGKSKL
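Titration-based qHTS; buffer 50 mM imidazole pH 7.2, 50 mM KCl, 7 mM MgCl2, 10 uM ATP, 0.01% Tween 20, 0.05% BSA; luciferase/luciferin detector mix added after compound; 8 min, ambient; luminescence.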
p53ts 39C tox = qHTS Screen for Compounds that Selectively Target Cancer Cells with p53 Mutations: Cytotoxicity of p53ts Cells at the Nonpermissive Temperature | H1299-p53A138V viability at 39C, ATP luminescence, 24 h | Potency, µM (titrated, usually from 46.1 µM), without a hit: at the top dose activity change, negative = cell killing, actives largely listed as cytotoxic | 1.5% of 130,000 active; note: potency is the fitted concentration of half-maximal effect; % is set by controls: 0 for no effect and ±100 for the full control effect; nearly all actives have a fitted effect of over 55% in size
Starred values were filed as active, the others as inactive; ? = inconclusive; nt = not tested or not shown; [ ] = remark or other dose. Many of the other results were omitted from the sample, so hits are more common in it than they were. Unless noted, calls come from the whole dose curve; as a rule, active = well fitted curve in the direction sought with a large enough effect; inconclusive = small, poorly fitted or top-dose-only effect, or another doubt; inactive = no such curve, though single readings can be large; an effect the other way counts as inactive or inconclusive.

SMILES	IkB sig inh	IMPase cell inh	p53ts 32C tox	Hsp90 Hop PPI	Luciferase inh	p53ts 39C tox
O=C(Cc1ccccc1)Nc1c(C(=O)Nc2ccccc2F)oc2ccccc12	?	nt	-0.3%	nt	nt	-6.4%
CCn1c(/C=C/c2ccccc2)nc2ccccc21	nt	7.2	nt	nt	nt	nt
CCCCN(C(=O)NC(=O)Nc1nc2ccc(OC)cc2s1)S(C)(=O)=O	-3.5%	2.6	12.6µM*	-3.7%	20µM*	?
CN(C)CCCNc1cc(N2CCN(C3CCCCC3)CC2)c2noc3c2c1C(=O)c1ccccc1-3	-0.5%	nt	-12.0%	nt	nt	20µM*
COc1ccc2oc(=N)c(C(=O)Nc3ccccc3)cc2c1	?	-6.8	-27.4%	-2.0%	31.6µM*	?
CCOC(=O)Cc1ccc(NC(=O)N2CC(C)Oc3ccc(Cl)cc32)cc1 (stereo not given)	-0.7%	nt	-0.6%	nt	nt	-20.5%
COc1ccc2c3c(ccc2c1)N[C@H](C(=O)O)CC3	-2.3%[11.4 µM]	nt	?	-1.8%[11 µM]	3.16µM*	?
Cn1c(C(=O)NCCc2ccccc2)cc2sc(Cl)cc21	5.1%	nt	15.8µM*	nt	nt	12.6µM*
CC1CCN(C(=O)CSc2c3c(nc4cc(Cl)ccc24)CCCC3)CC1	?	nt	-27.8%	nt	nt	15.8µM*
COc1ccc(-c2nc(C#N)c(NCc3ccc(C)cc3)o2)cc1OC	-1.2%	-1.4	-1.9%	-7.1%	-5.1%	-3.7%
COc1ccc(CNC(=O)CSc2nnc(C)c3c(C)n(-c4ccccc4)nc23)c(OC)c1	?	nt	14.1%	nt	nt	12.6µM*
C=CCNc1nc(N)c(C(=O)c2ccc3c(c2)OCO3)s1	-5.9%	5.0	14.8%	-12.0%	-15.5%	-0.5%
CCOC(=O)c1cccc(NC(=O)c2ccc3c(Cl)c4c(nc3c2)CCC4)c1	18.0%	nt	?	nt	nt	0.794µM*
CCC(C(=O)NCCc1ccc(OC)c(OC)c1OC)n1nc(C)c2sc3ccccc3c2c1=O (stereo not given)	-2.8%	nt	-7.9%	nt	nt	-28.8%
CCOC(=O)c1noc2ncnc(N3CCN(c4ccccc4OC)CC3)c12	-0.9%	nt	1.9%	nt	nt	13.5%
Cc1ccc(CN2C(=O)c3ccccc3Sc3ccc(C(=O)NCc4ccco4)cc32)cc1	?	nt	13.7%	nt	nt	-12.6%
C[C@@H](NC(=O)C1(N)CCCC1)C(=O)O	1.4%[11.4 µM]	nt	-5.8%[9.22 µM]	-5.3%[11 µM]	3.2%[11.4 µM]	-0.1%[9.22 µM]
CCOc1ccc2nc(NC(=O)Nc3ccccc3)sc2c1	nt	4.8	nt	nt	nt	nt
O=C(NCCc1ccc(Cl)cc1)c1ccc2c(c1)nc1n2CCOC1	?	nt	-11.1%	nt	nt	-23.4%
Cc1cccc(NC(=O)CSc2nc3n[nH]c(C)c3c(=N)n2-c2cccc(Cl)c2)c1	?	nt	9.2%	nt	nt	-20.4%
COc1cc(Cl)c(C)cc1NC(=O)Cn1ncc2c1-c1cc(C)ccc1OC2	-3.8%	nt	-2.8%	nt	nt	12.6µM*
CC(C)OC(=O)c1c(NC(=O)c2cccs2)sc2c1CCCC2	4.4%	0.5	5.3%	25.1µM*	-7.1%	5.3%
Cc1cc(C)cc(OCCSc2nc(-c3ccc(C(C)(C)C)cc3)nc3cc(=O)[nH]n23)c1	5.3%	nt	?	nt	nt	?
COc1cccc(NC(=O)CC(C)S(=O)(=O)c2ccc3c(c2)NC(=O)CO3)c1 (stereo not given)	nt	nt	0.3%	nt	nt	nt
Cc1ccc(S(=O)(=O)N[C@@H](Cc2ccccc2)C(=O)CCl)cc1	?	9.7	6.31µM*	-7.9%	-4.6%	3.16µM*
SMILES	IkB sig inh	IMPase cell inh	p53ts 32C tox	Hsp90 Hop PPI	Luciferase inh	p53ts 39C tox
Cc1ccc(C2=CC(c3ccccc3F)n3c(nc4ccccc43)N2)cc1C (stereo not given)	?	nt	?	nt	nt	12.6µM*
CC1CCN(c2nncc3ccccc23)CC1	-0.7%	?	6.3%	-1.1%	-0.6%	-6.3%
O=C(c1ccc(Br)o1)N1CCN(c2ccc3nnc(-c4ccccc4)n3n2)CC1	?	4.8	12.6µM*	?	1.2%	-5.1%
O=C(c1cc(-c2ccc3c(c2)OCO3)on1)N1CCOCC1	?	1.6	7.94µM*	-1.9%	7.94µM*	7.94µM*
CC(C)c1ccc(C2c3c(-c4ccccc4O)n[nH]c3C(=O)N2CCc2ccccc2)cc1 (stereo not given)	?	nt	-11.1%	nt	nt	25.1µM*
CCCCC1=NC2(CCCC2)C(=O)N1Cc1ccc(-c2ccccc2-c2nn[nH]n2)cc1	nt	nt	-12.5%	nt	nt	0.1%
c1ccc2c(c1)Cc1cc3cc4c(cc3nc1-2)OCO4	nt	nt	1µM*	13.9%	nt	1.26µM*
CCOC(=O)CC(=O)CSc1nc2c(cc1C#N)CCC2	nt	-5.5	nt	nt	nt	nt
O=C(COC(=O)c1ccccn1)NC1CCCCC1	nt	-11.4	nt	nt	nt	nt
CCOc1ccc(CCNC(=O)CCCn2nc(C)c3sc4ccccc4c3c2=O)cc1	0.4%	nt	-16.6%	nt	nt	?
COc1ccc(/C=N/Nc2nncc3ccccc23)cc1	nt	-5.5	nt	nt	nt	3.16µM*
Clc1cccc(C=NC=Nc2cccc(Cl)c2)c1	0.0%	12.1	-4.5%	-2.3%	2µM*	-12.7%
COc1cccc(NC(=O)Cn2c(=O)n(Cc3ccc(C(=O)NCc4ccc5c(c4)OCO5)cc3)c(=O)c3ccccc32)c1	?	nt	5.6%	nt	nt	23.7%
COc1ccc(OC)c(NC(=O)Cn2c(=O)c3cccn3c3ccccc32)c1	?	nt	49.6%	nt	nt	6.7%
Cc1ccc(-c2cc(-c3ccccc3)no2)c(O)c1	nt	-11.7	nt	nt	nt	5.01µM*
CS(=O)(=O)c1ncc(Cl)c(C(=O)Nc2ccc(N3CCOCC3)cc2)n1	?	7.5	12.6µM*	-10.4%	-26.1%	?
COc1ccccc1C(=O)Oc1c(Sc2ccccc2)c(C)nn1-c1ccccc1	?	nt	15.8µM*	nt	nt	-22.2%
Cc1cc(C)c(NC(=O)Cn2nnc3sc4c(c3c2=O)CCC(C(C)(C)C)C4)c(C)c1 (stereo not given)	-0.3%	nt	?	nt	nt	12.6µM*
COc1cccc(C(=O)Nc2ccc(NC(=O)C(C)C)nc2)c1	0.8%	-19.7	-14.6%	0.9%	-11.7%	-20.2%
COc1ccc(Nc2nc3c(S(=O)(=O)c4ccccc4)nnn3c3ccc(Cl)cc23)cc1OC	0.3%	nt	-3.9%	nt	nt	0.9%
CC1CCCCN1S(=O)(=O)c1cc2c(=O)nc3ccccn3c2cc1Cl (stereo not given)	-0.9%	nt	-1.7%	nt	nt	-0.2%
Cc1cccc(N2CCN(c3ncnc4onc(C)c34)CC2C)c1 (stereo not given)	?	nt	?	nt	nt	20µM*
